Bioassay records from PubChem.
Sampled rows, rich in hits. Any-hit rate of the full collection: about 12%.
G9a inh: inhibitors of human histone lysine methyltransferase G9a. Q96KQ7. Potency, µM (titrated, usually from 102 µM), actives largely listed as inhibitors. G9a H3K9 monomethylation, AlphaScreen, 2 h. AID 504332. 8.8% of 350,000 active; also: nearly all actives have a fitted effect of over 75% in size
Target sequence (Q96KQ7 913-1193 limits assumed): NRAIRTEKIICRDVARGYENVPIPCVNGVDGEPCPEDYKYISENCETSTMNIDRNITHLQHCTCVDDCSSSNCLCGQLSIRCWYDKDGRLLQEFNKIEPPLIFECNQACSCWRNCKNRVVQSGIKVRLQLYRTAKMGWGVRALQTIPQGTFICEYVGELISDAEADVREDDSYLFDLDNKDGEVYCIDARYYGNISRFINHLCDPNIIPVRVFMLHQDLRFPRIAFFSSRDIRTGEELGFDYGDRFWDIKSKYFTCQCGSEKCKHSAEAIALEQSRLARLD
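Signal arises when biotinylated H3K9 peptide, once monomethylated, bridges streptavidin donor and antibody-captured acceptor beads. Enzyme at 20 nM was preincubated 15 min with test compounds; peptide 500 nM and SAM 20 uM then reacted for 2 h.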
HP1b binding inh: inhibitors of HP1-beta chromodomain binding to methylated histone tails; Potency, µM (series often up to 114 µM), most hits filed as inhibitors; 0.56% of 390,000 active; AlphaScreen HP1-beta / biotin-H3K9me3 peptide binding; AID 540317; also: nearly all actives have a fitted effect of over 70% in size
Target sequence (P83916 whole entry, looked up): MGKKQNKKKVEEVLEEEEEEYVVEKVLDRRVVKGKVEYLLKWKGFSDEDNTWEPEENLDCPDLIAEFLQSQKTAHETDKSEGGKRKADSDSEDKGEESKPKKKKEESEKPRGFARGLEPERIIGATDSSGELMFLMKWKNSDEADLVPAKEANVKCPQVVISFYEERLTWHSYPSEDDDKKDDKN
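HP1-beta protein (50 nM final) preincubated 30 min at room temperature with biotinylated H3(1-18)K9me3 peptide (50 nM) in PBS pH 7.4, 0.01% Tween-20, then compound added for 30 min. AlphaScreen streptavidin donor/nickel chelate acceptor beads (10 ug/mL final), 30 min dark, luminescence read.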
Sfp inh: inhibitors of Bacillus subtilis Sfp phosphopantetheinyl transferase | 3.5% of 310,000 active | Q9F4F7 | AID 1490 | Biochemical Sfp PPTase activity, qHTS | Potency, µM, hits mostly inhibitors;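 also: the enzyme is Sfp with the accession as filed and its product quenches rhodamine fluorescence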
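Fluorescence-quenching assay: 15 nM Sfp-PPTase preincubated 15 min at room temperature with compound, then 5 uM rhodamine-CoA and 12.5 uM BHQ-2-labelled YbbR peptide added. Fluorescence (ex 525/em 598 nm) read at start and after 30 min; difference gives rate.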
JMJD2A Tudor inh: inhibitors of human JMJD2A Tudor domain | AlphaScreen JMJD2A-Tudor / H3K4me3 peptide binding | Potency, µM (doses to about 114 µM), hits mostly inhibitors | 4.4% of 390,000 active | AID 504339; also: nearly all actives have a fitted effect of over 50% in size
BAZ2B block: BAZ2B (human) inhibition; AlphaScreen BAZ2B-H3K14Ac peptide displacement; Potency, µM (series often up to 114 µM), actives largely listed as inhibitors; Q9UIF8; 4.4% of 360,000 active; AID 504333; also: nearly all actives have a fitted effect of over 60% in size
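AlphaScreen displacement: compounds (up to 110uM) incubated 30 min at room temperature with a preformed 50 nM BAZ2B/50 nM biotinylated H3K14Ac peptide complex in PBS pH 7.4 with Tween-20. Donor and acceptor beads at 10 ug/mL final added, 20 min light-protected before reading.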
A number is an active result; 0 = inactive; ? = inconclusive; - = no result given; [ ] = another dose, or the depositor's remark. Calls follow the shape of the dose curve; as a rule, active = well fitted curve in the direction sought with a large enough effect; inconclusive = small, poorly fitted or top-dose-only effect, or another doubt; inactive = no such curve, though single readings can be large; an effect the other way counts as inactive or inconclusive.

SMILES	G9a inh	HP1b binding inh	Sfp inh	JMJD2A Tudor inh	BAZ2B block
O=C(NC1CC1)c1cccc(NC(=O)c2cn3ccccc3n2)c1	0[2.33 µM]	0	-	40µM	0
COc1ccccc1-c1noc(CCC(=O)Nc2cccc(C)c2)n1	35µM	0	?	0	0
CN(CCO)S(=O)(=O)c1ccc2c(c1)C(=NO)c1cc(S(=O)(=O)N(C)CCO)ccc1-2	0	0	0	0	0
COc1ccc(S(=O)(=O)N2CCC(N3CCCCC3)CC2)cc1	?	?	?	8.9µM	71µM
Cc1ccc(OCCNC(=O)c2cncc(Br)c2)cc1C	-	0	0	0	0
Cn1sccc1=O	1.8µM	0	-	0	0
CCOc1ccc(-n2nnnc2SCC(=O)Nc2ccc(NC(C)=O)cc2)cc1	0	0	0	0	0
CCOC(=O)NNc1ccccc1	-	0	0	0	0
CC(C)C(OC(=O)C1=Cc2ccccc2OC1)C(=O)NCC1CCCO1 (stereo not drawn)	-	?	-	50µM	-
O=C(CCC1N=C2c3ccccc3N=C(SCc3ccc(Cl)cc3)N2C1=O)NCCc1ccccc1 (stereo not drawn)	0	0	-	0	0
COc1cccc(NC(=O)CN(C)C(=O)c2ccc3c(c2)CC(c2ccccc2)OC3=O)c1 (stereo not drawn)	0[2.33 µM]	0	-	89.1µM	?
O=[N+]([O-])c1ccc2[nH]c(=S)sc2c1	-	?	-	50µM	-
CC(=O)c1cc(C(=O)N2CCc3c([nH]c4ccccc34)C2CC(C)C)[nH]n1 (stereo not drawn)	-	0	0	?	?
CCOC(=O)c1c(NC(=O)/C=C/C(=O)O)sc(C)c1-c1ccc(C)c(C)c1	-	0	25.1µM	0	?
Oc1cccc(C=NN=C2c3ccccc3-c3ccccc32)c1	-	?	-	45µM	-
CN(C)CCCN(C(=O)c1cc2ccccc2oc1=O)c1nc2ccc(F)cc2s1	?	0	0	0	0
Cc1ccccc1N=CC1=C(O)c2ccccc2C1=O	45µM	0	0	0	0
O=C(Nc1cc([N+](=O)[O-])ccc1O)c1cccc(C(=O)Nc2cc([N+](=O)[O-])ccc2O)c1	0	0	0	?	50µM
CCN1CCc2c(C#N)c(N3CCCCC3)nc(NCc3ccccc3)c2C1	?	0	0	?	56.2µM
Cc1ccc(NC(=O)c2c(C)nn(-c3ccccc3)c2-n2cccc2)c(Cl)c1	0	0	-	0	0
CC(C)(C)NC(=S)Nc1ccc(Nc2ccccc2)cc1	11.2µM	0	?	31.6µM	28.2µM
Cn1cnc(S(=O)(=O)NCc2ccccc2)c1	0	0	0	0	0
O=C(NCC1CC1)c1ccc(Nc2nc3ccc(Br)cc3[nH]2)cc1	?	?	32µM	20µM	0
Cc1nn(-c2ccccc2)c(C)c1NC(=O)COC(=O)CCOc1ccccc1	0[0.501 µM]	0	-	0	0
CCOC(=O)[C@@H]1[C@H]2COc3ccccc3[C@H]2N2C(=O)N(c3cccc(Cl)c3)C(=O)[C@@]12C	?	0	0	0	0
SMILES	G9a inh	HP1b binding inh	Sfp inh	JMJD2A Tudor inh	BAZ2B block
CCOC(=O)c1c(-n2cnnn2)sc2c1CCCC2	0	0	0	0	0
Cc1ccc(Sc2ncccc2C(=O)NCc2cc([N+](=O)[O-])ccc2O)c(C)c1	-	0	0	0	35µM
O=C(O)c1ccc(N2Cc3ccccc3C2)cc1O	8.9µM	0	0	?	?
Cc1onc(-c2ccccc2Cl)c1C(=O)NCc1nc(-c2ccccc2)no1	?	0	89.1µM	0	0
Cc1c(O)c2ccccc2n(-c2ccccc2)c1=O	-	0	-	0	-
COc1ccc(S(=O)(=O)NCCc2ccccc2)cc1OC	0	0	0	0	0
COC(=O)c1[nH]c2cc(OC)ccc2c1NC(=O)CCN1CCCC(C)(C)C1	56.2µM	0	0	0	0
COc1ccc(-c2c3c(=O)n(C)c(=O)n(C)c3cn2Cc2cccnc2)cc1	10µM	0	0	0	0
C[n+]1ccccc1Nc1cc([N+](=O)[O-])ccc1N	11µM	0	0	0	?
CCN(c1ccccc1)S(=O)(=O)c1ccc(NN)nc1	0[12.7 µM]	0	-	0	0
Cc1cc2c(NC(=O)Nc3ccccc3)cccc2nn1	?	0	45µM	0	0
On1c(-c2ccccc2Cl)nc2ncccc21	0	0	0	0	0
Cc1nc(CS(=O)c2ccc(Cl)cc2)cc(N2CCOCC2)n1 (stereo not drawn)	0	0	0	0[11.4 µM]	0
COC(=O)Cc1csc(NCc2ccccc2)n1	0	0	0	0	0
COc1ccc(C(CNC(=O)CCNC(=O)c2ccccc2Cl)N2CCCC2)cc1 (stereo not drawn)	0	0	-	0	0
C=CCN(C(=O)CSc1nnnn1C)c1nc(-c2ccccc2)cs1	?	0	-	0	0
CCC(c1nnnn1Cc1ccc(OC)cc1)N1CCN(C(=O)c2ccco2)CC1 (stereo not drawn)	0	0	0	0	0
COc1cccc(CNC(=O)c2cccc(NC(=O)c3nsc4ccccc34)c2)c1	0	0	-	0	0
Cc1cc(N2Cc3ccccc3C2)ccc1C=O	50µM	0	0	0	0
CCOc1cc(C(=S)N2CCOCC2)ccc1OS(=O)(=O)c1ccccc1[N+](=O)[O-]	10µM	0	0	0	?
COc1cccc(Nc2nc(-c3sc(C)nc3C)cs2)c1	-	0	0	?	?
CCOC(=O)c1ccc(N2C(=O)c3n[nH]c(-c4ccco4)c3C2c2ccc(O)c(OC)c2)cc1 (stereo not drawn)	22µM	?	-	?	-
COc1ccc(C(CC(=O)N2CCN(C)CC2)NC(=O)C(F)(F)F)cc1 (stereo not drawn)	0	0	0	0	0
COc1ccccc1N1CCN(C(=O)COc2ccc(S(=O)(=O)NC(C)C)cc2)CC1	-	0	0	0	0
CC(=O)Nc1ccc(S(=O)(=O)NCCc2cn3nc(C)c(C)nc3n2)cc1	8.9µM	0	0	0	0
SMILES	G9a inh	HP1b binding inh	Sfp inh	JMJD2A Tudor inh	BAZ2B block
NS(=O)(=O)c1ccc(NC(=O)c2c(Cl)cccc2Cl)cc1	0[0.501 µM]	0	0	28µM	0
O=c1[nH]c(CN2CCN(c3ccccc3O)CC2)nc2ccccc12	?	0	0	8.91µM	0
CCCNS(=O)(=O)c1ccc(NC(=O)c2ccccn2)cc1	0	0	0	20µM	0
COc1cccc(/C=N/NC(=O)c2c(C)nc3ccc(Br)cn23)c1O	0	0	0	35µM	7.9µM
COc1ccc2c(=O)c3c(=O)n(Cc4ccco4)c(-c4cc(OC)c(OC)c(OC)c4)nc3oc2c1	?	0	?	0	0
C#CCSc1nsc(SCC#C)c1C#N	0[12.7 µM]	?	0	56µM	0
CCCCCc1cc(=O)oc2c(C(CCN3CCN(c4ccccc4)CC3)c3ccc(N(C)C)cc3)c(OC)cc(OC)c12 (stereo not drawn)	?	?	0	22µM	6.3µM
Cc1ccc(C(=O)Oc2ccc(-c3nccc(-c4ccccn4)n3)cc2)cc1	0	0	0	0	0
CCOCCCNc1nc2c(C)cccn2c(=O)c1/C=C1\SC(=S)N(C(C)CC)C1=O (stereo not drawn)	0	0	0	0	0
Cc1cccc(NS(=O)(=O)c2cc3c(cc2C)N(C)CCO3)c1	0	0	0	0	0
Cc1ccccc1CNC(=O)C1CCCN(c2nnc(C)c3c(C)n(-c4ccccc4)nc23)C1 (stereo not drawn)	56µM	0	0	?	?
COc1ccc(C2NC(=O)N(C)C3=C2C(=O)N(c2ccccc2)C3)cc1 (stereo not drawn)	0	0	-	0	?
